The values below come from PubChem BioAssay.

Broadly, the inhibition is the relative decrease from the control value, in per cent.

Results filed as inconclusive are left out. Calls of active or inactive are those of the source.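 The calls were made as follows, unless noted: active = differentiation response of at least 50%, scaled between solvent and reference control, from cells with both markers; inactive = the rest.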

Assay [1] can be described thus: yeast TOR pathway RPL19A-GFP modulators, primary screen, cell-based, S. cerevisiae, multiplex flow cytometry (AID 1862; in the data active = percent of DMSO control GFP below about 86%;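 also: lower values mimic rapamycin by blocking the RPL19A rise seen in DMSO cells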). As to conditions: S. cerevisiae RPL19A-GFP strain, flow cytometry fluorescence, 3 h; at 10 µM; stronger effect = lower value. For orientation: A flow cytometer gives signals particle by particle.
Assay [2] is described as follows: modulators of MEP2-GFP levels in yeast, primary screen, S. cerevisiae, multiplex flow cytometry (AID 1867;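 active = GFP response, as percent of the DMSO control, above the screen-wide mean plus 3 SD, about 139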;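 also: median GFP channel fluorescence of barcode-gated MEP2-GFP cells measured by flow cytometry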). Conditions: S. cerevisiae MEP2-GFP strain, 3 h, at 10 µM, stronger effect = higher value, 100% means same as DMSO wells.
Assay [3] can be described thus: modulators of CIT2-GFP expression in yeast, primary screen, S. cerevisiae, GFP fusion, multiplex flow cytometry (AID 1870;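 active = percent response above a set limit, the screen-wide mean plus 3 SD, cut at about 130% in these data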;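 also: barcoded CIT2-GFP strain pooled with four other GFP strains with rapamycin as positive control; median GFP fluorescence per well over plate mean of DMSO wells so 100% = DMSO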). Conditions: 3 h, at 10 µM, stronger effect = higher value.
Assay [4] can be described thus: modulators of LAP4-GFP expression in yeast, primary screen, S. cerevisiae, multiplex flow cytometry (AID 1873;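 active = GFP signal, as percent of the solvent control, above the screen mean plus 3 SD, about 149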). As to conditions: 3 h, at 10 µM, stronger effect = higher value.
Assay [5] can be described thus: modulators of AGP1-GFP expression in yeast TOR pathway, primary screen, cell-based, multiplex flow cytometry, S. cerevisiae (AID 1887;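 active = GFP signal above the screen-wide mean plus 3 SD, that is over about 124.5% of the solvent control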;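 also: AGP1-GFP fusion strain of S. cerevisiae within a five-strain barcoded multiplex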). As to conditions: 3 h, at 10 µM, stronger effect = higher value.
A short description of assay [6]: inhibitors of CD8+ T cell-vesicle binding, pilot screen, LFA-1/ICAM-1 modulator project, MLPCN validation set, flow cytometry (AID 2523;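 active = response below a set limit, under 55% cells CD8-positive and vesicle-bound, and CD8 cells' 90th-percentile brightness under 279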;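 as to vesicle binding response: mean PE anti-B7-1 fluorescence of CD8+ cells relative to row control; 100% = QL9-loaded vesicles with DMSO vehicle in the same plate row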). As to conditions: 2C mouse CD8+ T cells, at 7 µM, stronger effect = lower value; double positive events: measured here: CD8+/vesicle+ event percentage.
The nature of assay [7]: superoxide lowering in aged yeast cells, pilot screen, validation compound set (AID 2706;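 active = superoxide response below 65% of plate, a cut near 3 SD across the whole screen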;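 also: yeast exposed to compound for one week at 30 degrees C before staining; 100% = mean of all compound wells on the same plate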). Conditions: S. cerevisiae aging, superoxide DHE fluorescence; at 10 µM; stronger effect = lower value.
The target of assay [8] is Beta-adrenergic receptor kinase 1 (Homo sapiens) (UniProt P25098). Put plainly: GRK2 binders displacing RNA aptamer, biochemical, validation, human GRK2, bead flow cytometry (AID 488806;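 active = aptamer binding inhibition above 30%, about 3 SD of noise from non-fluorescent compounds; inactive = inhibition at or below 30%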). As to conditions: bead-bound GRK2, FAM-aptamer displacement, at 10 µM, stronger effect = higher value.
Sequence of Beta-adrenergic receptor kinase 1 (Homo sapiens) (P25098 whole entry, looked up): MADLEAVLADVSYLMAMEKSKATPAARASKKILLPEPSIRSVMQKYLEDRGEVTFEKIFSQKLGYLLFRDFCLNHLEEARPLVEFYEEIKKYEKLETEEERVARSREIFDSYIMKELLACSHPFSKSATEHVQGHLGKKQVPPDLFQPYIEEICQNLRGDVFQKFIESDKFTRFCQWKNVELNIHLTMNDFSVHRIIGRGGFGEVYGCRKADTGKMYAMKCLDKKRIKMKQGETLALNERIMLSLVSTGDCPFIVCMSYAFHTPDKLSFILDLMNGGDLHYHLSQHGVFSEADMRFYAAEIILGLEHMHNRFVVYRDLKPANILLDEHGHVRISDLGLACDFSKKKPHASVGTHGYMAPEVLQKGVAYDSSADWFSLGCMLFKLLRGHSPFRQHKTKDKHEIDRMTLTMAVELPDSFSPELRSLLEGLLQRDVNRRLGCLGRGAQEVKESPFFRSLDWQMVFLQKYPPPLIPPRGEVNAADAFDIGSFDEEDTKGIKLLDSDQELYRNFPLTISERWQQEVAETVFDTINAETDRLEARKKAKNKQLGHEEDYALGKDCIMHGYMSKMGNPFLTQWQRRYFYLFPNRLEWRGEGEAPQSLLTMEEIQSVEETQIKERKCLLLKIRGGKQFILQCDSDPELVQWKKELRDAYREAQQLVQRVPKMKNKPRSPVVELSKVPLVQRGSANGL
The target of assay [9] is Beta-2 adrenergic receptor (Homo sapiens) (UniProt P07550). Put plainly: beta2AR agonists driving receptor internalization, pilot screen, cell-based, FAP fluorogen, flow cytometry, validation set (AID 504459;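 active = percent response above 42, roughly 3 SD of non-fluorescent test compounds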;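 also: agonist-driven loss of surface beta2AR via internalization measured by FAP dye flow cytometry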). Conditions: Am2.2-beta2AR cells, FAP surface receptor flow cytometry; at 10 µM; stronger effect = higher value.
Sequence of Beta-2 adrenergic receptor (Homo sapiens) (P07550 whole entry, looked up): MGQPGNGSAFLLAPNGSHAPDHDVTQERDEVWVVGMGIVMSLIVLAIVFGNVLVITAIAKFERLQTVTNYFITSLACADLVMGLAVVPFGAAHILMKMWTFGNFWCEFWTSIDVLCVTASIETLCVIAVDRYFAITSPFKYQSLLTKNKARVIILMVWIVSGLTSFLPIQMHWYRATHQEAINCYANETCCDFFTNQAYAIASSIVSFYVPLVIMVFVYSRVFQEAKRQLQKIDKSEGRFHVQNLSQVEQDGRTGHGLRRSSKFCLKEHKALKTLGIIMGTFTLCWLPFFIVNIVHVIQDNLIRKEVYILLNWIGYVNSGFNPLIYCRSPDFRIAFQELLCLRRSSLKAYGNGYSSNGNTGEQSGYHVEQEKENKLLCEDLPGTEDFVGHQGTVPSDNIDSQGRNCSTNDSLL
In assay [10] the target is AP-2 complex subunit beta (Homo sapiens) (UniProt P63010). Put plainly: inhibitors of arrestin peptide binding to AP2, pilot screen, biochemical, validation set, GST-AP2 beads, flow cytometry (AID 504541;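 active = inhibition above 54%, about 3 SD of non-fluorescent compounds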;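 also: AP2 carries R879A mutation and is captured from E. coli lysate; bead-bound FITC arrestin peptide fluorescence measuring arrestin peptide binding to AP2; 0% = DMSO wells and 100% = excess unlabeled arrestin peptide control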). As to conditions: FITC arrestin peptide, at 10 µM, stronger effect = higher value, AP2 beta2 appendage fragment, R879A mutant.
Sequence of AP-2 complex subunit beta (Homo sapiens) (P63010 whole entry, looked up, the tested form may be a part, one chain of several): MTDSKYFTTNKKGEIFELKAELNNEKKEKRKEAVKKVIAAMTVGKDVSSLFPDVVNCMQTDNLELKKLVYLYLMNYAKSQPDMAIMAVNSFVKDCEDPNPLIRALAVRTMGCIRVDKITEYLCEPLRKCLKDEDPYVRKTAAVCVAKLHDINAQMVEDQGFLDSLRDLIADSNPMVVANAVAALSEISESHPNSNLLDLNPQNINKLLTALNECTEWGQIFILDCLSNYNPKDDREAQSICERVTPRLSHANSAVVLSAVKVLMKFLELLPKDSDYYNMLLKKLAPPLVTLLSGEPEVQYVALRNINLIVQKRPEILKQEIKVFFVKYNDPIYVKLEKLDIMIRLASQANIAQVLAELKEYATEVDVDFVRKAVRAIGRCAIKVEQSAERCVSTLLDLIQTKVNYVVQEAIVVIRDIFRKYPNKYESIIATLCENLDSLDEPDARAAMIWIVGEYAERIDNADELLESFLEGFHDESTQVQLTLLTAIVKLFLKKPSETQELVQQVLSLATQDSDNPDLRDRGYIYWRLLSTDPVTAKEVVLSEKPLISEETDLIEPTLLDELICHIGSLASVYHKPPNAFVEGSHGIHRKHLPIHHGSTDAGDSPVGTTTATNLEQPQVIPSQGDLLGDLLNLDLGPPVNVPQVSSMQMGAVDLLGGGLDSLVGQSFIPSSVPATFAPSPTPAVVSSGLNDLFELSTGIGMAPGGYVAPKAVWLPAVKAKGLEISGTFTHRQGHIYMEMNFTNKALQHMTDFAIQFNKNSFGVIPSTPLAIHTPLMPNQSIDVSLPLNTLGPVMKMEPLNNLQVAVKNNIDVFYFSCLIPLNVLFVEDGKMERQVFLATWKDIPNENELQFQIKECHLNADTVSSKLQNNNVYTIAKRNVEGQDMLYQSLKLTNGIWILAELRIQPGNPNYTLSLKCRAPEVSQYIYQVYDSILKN
The nature of assay [11]: yeast V-ATPase proton transport modulators, S. cerevisiae, pHLuorin, HTS validation (AID 504600; in the data active = response above about 15%;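 also: plate controls were DMSO for no effect and reference compound for full effect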). Conditions: S. cerevisiae pHLuorin cytosolic pH, at 10 µM, stronger effect = higher value.
Assay [12] has as its system anti-desmoglein-3 scFv antibody binding to human DSG3. Put plainly: inhibitors of anti-DSG3 scFv binding to DSG3, pilot screen, biochemical, validation compound set, bead-based, flow cytometry (AID 588368;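 active = binding below the plate cutoff, the plate median minus 3 SD, with a reading above zero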;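 also: signal is the median channel fluorescence of bead-bound GFP antibody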). Conditions: Protein G beads, DSG3-Fc, scFv-GFP binding, at 10 µM, stronger effect = lower value.
A short description of assay [13]: inhibitors of fungal efflux pumps CDR1, CDR2, MDR1, pilot screen, validation compound set, multiplex, phenotypic (AID 588506;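 active = efflux inhibition above 0.42, the validation set average plus 4 SD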;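 also: Nile Red retained in cells so higher fluorescence means more efflux inhibition; 0 = negative control wells and 1 = enniatin B 25 µM full block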). As to conditions: S. cerevisiae pump-expressing triplex, Nile Red efflux flow cytometry; at 10 µM; stronger effect = higher value; the pumps come from Candida albicans.
In assay [14] the target is ATP-binding cassette sub-family B member 6 (Homo sapiens) (UniProt Q9NP58). Put plainly: ABCB6 transporter inhibitors, pilot screen, K562-ABCB6 cells, flow cytometry, validation set (AID 588550;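 active = inhibition above the screen-wide mean plus 3 SD, about 51%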;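 also: 0% = DMSO wells and 100% = benzethonium chloride 70 µM positive control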). As to conditions: K562-ABCB6 porphyrin accumulation, 1 h, at 10 µM, stronger effect = higher value.
Sequence of ATP-binding cassette sub-family B member 6 (Homo sapiens) (Q9NP58 whole entry, looked up): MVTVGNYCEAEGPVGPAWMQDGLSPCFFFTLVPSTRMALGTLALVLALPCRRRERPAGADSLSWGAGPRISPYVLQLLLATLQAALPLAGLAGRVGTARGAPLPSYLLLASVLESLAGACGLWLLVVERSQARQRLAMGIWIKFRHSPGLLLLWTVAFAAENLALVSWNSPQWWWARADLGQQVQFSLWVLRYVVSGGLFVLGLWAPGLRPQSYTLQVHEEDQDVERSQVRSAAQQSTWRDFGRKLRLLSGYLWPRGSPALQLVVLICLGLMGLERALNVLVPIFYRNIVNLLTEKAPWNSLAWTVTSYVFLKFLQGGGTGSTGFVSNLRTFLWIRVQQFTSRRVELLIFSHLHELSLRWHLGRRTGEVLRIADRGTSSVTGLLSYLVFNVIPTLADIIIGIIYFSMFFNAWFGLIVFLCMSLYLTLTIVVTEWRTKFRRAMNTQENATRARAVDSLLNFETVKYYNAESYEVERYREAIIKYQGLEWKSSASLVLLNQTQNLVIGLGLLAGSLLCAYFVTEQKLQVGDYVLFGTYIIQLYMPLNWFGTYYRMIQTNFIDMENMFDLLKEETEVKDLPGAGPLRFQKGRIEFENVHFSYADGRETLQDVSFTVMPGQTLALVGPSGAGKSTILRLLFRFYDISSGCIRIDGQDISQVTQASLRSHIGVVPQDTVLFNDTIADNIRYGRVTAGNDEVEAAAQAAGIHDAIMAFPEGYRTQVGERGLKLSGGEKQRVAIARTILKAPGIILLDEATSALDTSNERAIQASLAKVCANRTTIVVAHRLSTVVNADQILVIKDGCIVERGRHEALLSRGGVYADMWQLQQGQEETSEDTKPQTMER
The nature of assay [15]: promoters of myeloid differentiation in arrested cells, primary screen, cell-based, GFP/MAC1 double positive, flow cytometry, validation set (AID 588685).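 Also: compound exposure lasts four days before antibody staining and flow analysis; 0% = DMSO wells and 100% = 5 µM fulvestrant positive control.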 Conditions: ER-HoxA9 marrow cells, stronger effect = higher value, normalized: vehicle 0, fulvestrant 100.
Assay [16] concerns the target Integrin beta-1 (Homo sapiens) + Integrin alpha-4 (Homo sapiens) (UniProt P13612+P05556). Kind of assay: inhibition of HUTS-21 binding to VLA-4, pilot screen, VLA-4 allosteric modulator project, U937 cells, HUTS-21 mAb, flow cytometry, validation set (AID 2674;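 active = inhibition above 50%, about 3 SD of the validation set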;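 also: antibody binding induced by the VLA-4 ligand LDV present at three times its Kd; 0% = LDV ligand with antibody and no compound and 100% = antibody without LDV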). Conditions: HUTS-21 LIBS mAb binding, at 6.7 µM, stronger effect = higher value, binding induced by LDV ligand.

Sequence of Integrin beta-1 (Homo sapiens) + Integrin alpha-4 (Homo sapiens) (P05556 whole entry, looked up): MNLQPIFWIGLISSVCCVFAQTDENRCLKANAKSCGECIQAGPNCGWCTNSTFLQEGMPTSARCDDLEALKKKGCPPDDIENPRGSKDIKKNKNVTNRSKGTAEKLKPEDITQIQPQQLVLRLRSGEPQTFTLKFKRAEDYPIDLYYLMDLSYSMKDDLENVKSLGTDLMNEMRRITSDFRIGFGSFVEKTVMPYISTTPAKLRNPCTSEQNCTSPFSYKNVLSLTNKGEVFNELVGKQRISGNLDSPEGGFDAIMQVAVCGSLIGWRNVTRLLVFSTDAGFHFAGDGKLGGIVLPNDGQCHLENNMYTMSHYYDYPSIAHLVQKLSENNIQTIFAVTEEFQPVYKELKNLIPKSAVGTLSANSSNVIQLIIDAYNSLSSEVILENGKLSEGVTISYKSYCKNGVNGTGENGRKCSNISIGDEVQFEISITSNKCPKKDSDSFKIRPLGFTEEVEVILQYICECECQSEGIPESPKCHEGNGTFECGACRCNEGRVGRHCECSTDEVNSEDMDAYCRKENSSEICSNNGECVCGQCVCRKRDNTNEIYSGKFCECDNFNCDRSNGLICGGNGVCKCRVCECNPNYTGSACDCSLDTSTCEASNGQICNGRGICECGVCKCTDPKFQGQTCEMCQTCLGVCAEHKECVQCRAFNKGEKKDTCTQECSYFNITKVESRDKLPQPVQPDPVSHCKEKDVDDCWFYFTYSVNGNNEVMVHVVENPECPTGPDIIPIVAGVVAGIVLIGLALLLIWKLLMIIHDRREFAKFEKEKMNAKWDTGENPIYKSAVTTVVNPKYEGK
Sequence of Integrin beta-1 (Homo sapiens) + Integrin alpha-4 (Homo sapiens) (P13612 whole entry, looked up): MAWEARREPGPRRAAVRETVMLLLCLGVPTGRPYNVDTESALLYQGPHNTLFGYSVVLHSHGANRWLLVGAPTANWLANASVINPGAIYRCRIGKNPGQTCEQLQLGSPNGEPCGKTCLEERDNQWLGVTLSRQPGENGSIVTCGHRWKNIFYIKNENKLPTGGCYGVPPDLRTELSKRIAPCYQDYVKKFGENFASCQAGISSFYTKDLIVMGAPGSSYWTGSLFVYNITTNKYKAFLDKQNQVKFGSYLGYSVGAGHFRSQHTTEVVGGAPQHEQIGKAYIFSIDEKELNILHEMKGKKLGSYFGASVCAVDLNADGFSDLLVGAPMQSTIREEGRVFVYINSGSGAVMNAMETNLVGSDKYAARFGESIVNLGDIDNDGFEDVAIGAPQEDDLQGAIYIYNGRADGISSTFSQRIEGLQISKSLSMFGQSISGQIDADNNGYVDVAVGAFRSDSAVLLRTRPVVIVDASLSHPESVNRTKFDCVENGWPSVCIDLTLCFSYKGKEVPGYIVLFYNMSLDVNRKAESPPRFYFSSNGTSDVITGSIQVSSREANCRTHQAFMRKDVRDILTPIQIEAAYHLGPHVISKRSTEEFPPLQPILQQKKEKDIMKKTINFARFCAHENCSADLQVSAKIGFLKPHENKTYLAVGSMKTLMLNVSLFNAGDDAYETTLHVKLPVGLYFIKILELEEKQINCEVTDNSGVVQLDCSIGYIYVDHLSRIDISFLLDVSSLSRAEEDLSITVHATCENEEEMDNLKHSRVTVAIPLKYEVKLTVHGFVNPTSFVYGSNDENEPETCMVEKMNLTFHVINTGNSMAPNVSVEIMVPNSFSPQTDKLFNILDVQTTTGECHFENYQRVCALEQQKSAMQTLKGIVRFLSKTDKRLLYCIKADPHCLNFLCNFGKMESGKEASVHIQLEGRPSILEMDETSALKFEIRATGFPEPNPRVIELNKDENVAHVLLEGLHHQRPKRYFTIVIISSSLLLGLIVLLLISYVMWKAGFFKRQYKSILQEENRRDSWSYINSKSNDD

In the case of `CC(C)c1cc(=O)oc2c3c4c(cc12)CCCN4CCC3`, the percent of DMSO control GFP in [1] was 104% (inactive). For the same molecule, the GFP response vs DMSO was 99.6% (inactive) in assay [2] and 78.6% (inactive) in [4]. Also, the percent response of DMSO control in assay [3] was 99.6% (inactive). In assay [5], the GFP response, % of DMSO was 90.6% (inactive). This molecule showed a double positive events in assay [6] of 59.3%. Also, in [6], the vesicle binding response is 145% (inactive). The superoxide response (% of plate) in assay [7] is 97.7% (inactive). Moreover, the aptamer binding inhibition in assay [8] is 9% (inactive). Moreover, the response is 46% (active) in assay [9] and 21.6% (active) in [11]. For the same molecule, the inhibition was -43.1% (inactive) in assay [10] and 2% (inactive) in assay [14]. In [12], the binding (% of control) was 98.7% (inactive). Further, the efflux inhibition (fraction of control) in [13] is 0.3 (inactive). In [15], the differentiation response was -21.6% (inactive).

For the molecule `CC(NC(=O)OCc1ccccc1)C(=O)N1CC(O)CC1C(=O)O` (centres undefined), the percent of DMSO control GFP in assay [1] is 103% (inactive). For the same molecule, the GFP response vs DMSO in assay [2] was 112% (inactive); in assay [4], 105% (inactive). The percent response of DMSO control in assay [3] was 90.1% (inactive). Also, in assay [5], the GFP response, % of DMSO is 103% (inactive). The molecule also registered a double positive events in assay [6] of 62.9%. In addition, the vesicle binding response in assay [6] was 182% (inactive). Besides, the values for the inhibition in assay [16], in [10] and in assay [14] were 6.4% (inactive), 31.1% (inactive) and 4% (inactive), respectively. Further, the superoxide response (% of plate) in [7] is 97.5% (inactive). Further, the aptamer binding inhibition in assay [8] was 3% (inactive). Besides, the response is 9.77% (inactive) in assay [9] and -4.2% (inactive) in assay [11]. In addition, in [12], the binding (% of control) was 99.5% (inactive). Further, the efflux inhibition (fraction of control) in assay [13] is 0.8 (active). Also, the differentiation response in assay [15] was 29.6% (inactive).

For the molecule `CC[C@H](C)C(=O)O[C@H]1C[C@@H](C)C=C2C=C[C@H](C)[C@H](CC[C@@H]3C[C@@H](O)CC(=O)O3)[C@H]21`, the percent of DMSO control GFP in assay [1] was 107% (inactive). Also, the figures for the GFP response vs DMSO in assay [2] and in [4] were 108% (inactive) and 97% (inactive), respectively. For the same molecule, the percent response of DMSO control in [3] was 103% (inactive). Further, the GFP response, % of DMSO in [5] is 95.8% (inactive). Moreover, in assay [6], the double positive events was determined as 64.6%. The vesicle binding response in [6] is 126% (inactive). The inhibition was -5.11% (inactive) in [16], 49.7% (inactive) in assay [10] and 0% (inactive) in assay [14]. For the same molecule, in assay [7], the superoxide response (% of plate) was 93.1% (inactive). The aptamer binding inhibition in [8] is 2% (inactive). Also, the response was 1.87% (inactive) in assay [9] and -9.69% (inactive) in assay [11]. For the same molecule, the binding (% of control) in assay [12] was 109% (inactive). In addition, in [13], the efflux inhibition (fraction of control) is 0.28 (inactive). Also, the differentiation response in assay [15] was -11.9% (inactive).

On to `COc1cc(SC)ccc1C(=O)NC(C)C`, for which the percent of DMSO control GFP in assay [1] was 102% (inactive). For the same molecule, the GFP response vs DMSO in assay [2] and in [4] was 101% (inactive) throughout. The percent response of DMSO control in [3] was 99.6% (inactive). The GFP response, % of DMSO in assay [5] was 94.9% (inactive). Further, in assay [6], the double positive events was determined as 58.7%. The vesicle binding response in assay [6] is 171% (inactive). The inhibition in assay [16] was -9.98% (inactive); in assay [10] it was -4.67% (inactive); in [14] it was 6% (inactive). Further, in assay [7], the superoxide response (% of plate) was 97.8% (inactive). The aptamer binding inhibition in [8] was -1% (inactive). The values for the response in assay [9] and in assay [11] were -0.58% (inactive) and 1.52% (inactive), respectively. Also, the binding (% of control) in assay [12] is 101% (inactive). For the same molecule, the efflux inhibition (fraction of control) in assay [13] is -0.13 (inactive). Besides, the differentiation response in [15] is -21.6% (inactive).

Turning to `CC(=O)NC(Cc1c[nH]c2ccccc12)C(=O)N/N=C/c1ccccc1` (centres undefined), in assay [1], the percent of DMSO control GFP was 98.6% (inactive). For the same molecule, the GFP response vs DMSO was 108% (inactive) in assay [2] and 99.1% (inactive) in [4]. In addition, the percent response of DMSO control in assay [3] was 104% (inactive). Moreover, the GFP response, % of DMSO in assay [5] was 98.6% (inactive). Moreover, the double positive events in [6] was 62.8%. In assay [6], the vesicle binding response is 200% (inactive). Further, the inhibition in assay [16] is -15.8% (inactive); in [10] it was 60.7% (active); in assay [14], -12% (inactive). Further, in assay [7], the superoxide response (% of plate) is 98% (inactive). The aptamer binding inhibition in assay [8] is -3% (inactive). Further, the response in [9] was -1.6% (inactive); in [11], -13.1% (inactive). Also, the binding (% of control) in [12] was 104% (inactive). The efflux inhibition (fraction of control) in assay [13] is 0 (inactive). Moreover, the differentiation response in [15] is -3.11% (inactive).
